# Rows were chosen to be rich in hits. Some 4.8% of all compounds tested hit in one or more screens of this group.
# HepG2 tox = counter-screen for TGF-b inhibitors: cytotoxicity in HepG2 cells; HepG2 CAGA-GFP viability, ATP luminescence, 18 h; Potency, µM (highest dose often 46.1 µM), without a hit: top-dose activity change, negative = cytotoxicity, most hits filed as cytotoxic; 410,000 tested, 0.76% active; AID 588856; also: potency is read from the fitted curve at half-maximal effect
#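 HepG2 CAGA-GFP cells (1000/well, DMEM with 1% FBS) received compound, then TGF-beta at 500 pg/mL final, and were incubated 18 hours at 37 degrees C. Viability was read by CellTiter-Glo luminescence. Media-only wells were set as complete cell-killing and DMSO as no toxicity.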
# ATXN viability = viability counter-screen for ATXN expression inhibitors | S2 cells (HEK-293 line with an ATXN2-luciferase reporter) viability, CellTiter-Fluor protease fluorescence, 24 h | Potency, µM (top dose mostly 56.7 µM), usual class: cytotoxic | 400,000 tested, 0.49% active | AID 651635; also: potency is read from the fitted curve at half-maximal effect; nearly all actives have a fitted effect of over 40% in size
# ATXN2 expr inh = reduces ATXN2 reporter expression in HEK-293 cells; HEK-293 ATXN2-luciferase reporter, luminescence, 24 h; Potency, µM (highest dose often 57 µM), for inactives: at the top dose activity change, negative = inhibition, hits mostly inhibitors; 360,000 tested, 0.72% active; AID 1745845; also: potency is read from the fitted curve at half-maximal effect; % is scaled to controls: 0 for no effect and ±100 for the full control effect; nearly all actives have a fitted effect of over 55% in size
#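 ATXN2-luciferase reporter cells (luciferase flanked by upstream and downstream ATXN2 gene portions) were treated 24 h at 37 °C with compounds at up to 57 uM. SteadyGlo luminescence gave expression; GF-AFC fluorescence gave viability.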
# D3 ag = agonists of human D3 dopamine receptor. P35462. D3R DiscoveRx beta-arrestin cells, luminescence, 90 min. max activation, %. 410,000 tested, 0.58% active; in the data active = max activation above about 30%; also: 0% is about no effect
# Target sequence (P35462 whole entry, looked up): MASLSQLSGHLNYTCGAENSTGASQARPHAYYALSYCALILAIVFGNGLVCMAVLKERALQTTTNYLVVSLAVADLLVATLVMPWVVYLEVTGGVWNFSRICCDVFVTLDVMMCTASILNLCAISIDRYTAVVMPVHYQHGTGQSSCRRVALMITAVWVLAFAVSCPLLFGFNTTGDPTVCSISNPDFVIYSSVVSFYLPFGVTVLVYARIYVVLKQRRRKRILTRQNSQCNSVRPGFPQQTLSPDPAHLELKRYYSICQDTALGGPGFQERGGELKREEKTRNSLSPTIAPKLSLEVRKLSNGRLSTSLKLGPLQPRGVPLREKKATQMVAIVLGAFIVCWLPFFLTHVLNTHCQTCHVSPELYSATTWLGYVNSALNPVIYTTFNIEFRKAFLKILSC
#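 Cells at 1500/well, incubated overnight, then treated with pinned compounds (dopamine as control) for 90 min at 37 degrees C. DiscoveRx reagent added for 30 - 60 minutes at room temperature; luminescence read.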
# TGFb SMAD3 inh = TGF-b pathway inhibition; HepG2 CAGA-GFP TGF-b/SMAD3 reporter, GFP fluorescence, 18 h; TGF-beta stimulated, 500 pg/mL final; 410,000 tested, 1.2% active; AID 588855; Potency, µM (series often up to 46.1 µM), for the others: at the highest dose activity, negative = inhibition, most hits filed as inhibitors; also: potency is read from the fitted curve at half-maximal effect; % is scaled to controls: 0 for no effect and ±100 for the full control effect; nearly all actives have a fitted effect of over 65% in size
#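 Inhibition was scored as loss of TGF-beta-induced (500 pg/mL final, 18 hours, 37 degrees C) GFP in HEPG2 cells carrying a CAGA-GFP reporter, in DMEM with 1% FBS. Well GFP was summed per cell; Activity was normalised to unstimulated and stimulated DMSO wells, then concentration-response fitting.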
# D3 antag = D3 dopamine receptor (human) antagonism; P35462; D3R cells, DiscoveRx beta-arrestin luminescence, antagonist mode; stronger effect = lower value; max response, negative = inhibition, %; 360,000 tested, 2.5% active; AID 652054; in the data active = max response below about -50%; inconclusive = no clear call, values can overlap the other calls; also: % is scaled to controls: 0 for no effect and ±100 for the full control effect
#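 Cells expressing the human receptor were seeded at 1500 cells/well, incubated overnight at 37 degrees C in 5% CO2, then exposed to library compounds with dopamine controls for 90 minutes at 37 degrees C before luminescent detection.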
# The depositor's hits bear a star; i = inactive; ? = inconclusive; . = no result shown; ! = a repeat was not active. Unless noted, calls follow the shape of the dose curve; as a rule, active = well fitted curve in the direction sought with a large enough effect; inconclusive = small, poorly fitted or top-dose-only effect, or another doubt; inactive = no such curve, though single readings can be large; an effect the other way counts as inactive or inconclusive.
SMILES,HepG2 tox,ATXN viability,ATXN2 expr inh,D3 ag,TGFb SMAD3 inh,D3 antag
COc1ccc(C(CNC(=O)c2cccc(NS(=O)(=O)c3ccccc3)c2)N2CCCC2)cc1 (configuration not stated),-6.4%,?,.,-2.0,11.0%,-88.0*
Cc1cccc(N2CCN(C(=O)c3c4c(nc5ccccc35)C(=O)N(C3CCCCC3)C4)CC2)c1C,7.8%,.,.,-6.8,25.8%,.
CN(CC(=O)Nc1cccc(F)c1)C(=O)/C=C/c1cc(Br)ccc1OC(F)F,-3.8%,?,-9.2%,-9.3,-28.4%,-54.5*
CC[C@@]1(C(=O)OC)N[C@H](CN(C)S(=O)(=O)c2ccc(C(C)(C)C)cc2)[C@@H]2C(=O)N(C)C(=O)[C@@H]21,1.9%,i,3.4%,41.0*,7.3%,29.2
CC(C)(C)OC(=O)N1CCC(c2c(C(=O)Nc3ccc4c(c3)OCCO4)cnn2-c2ccccc2)CC1,2.1%,.,.,6.8,?,.
COC(=O)C=CC(=NNc1ccccc1)c1ccccc1,-7.2%,i,0.0%,9.6,?,4.1
CCOC(=O)c1ccc(N2C(=O)c3n[nH]c(-c4ccco4)c3C2c2ccc(OCC)cc2)cc1 (configuration not stated),-76.2%,.,.,7.6,7.08µM*,.
CN(Cc1cnc2nc(N)nc(N)c2n1)c1ccc(C(=O)N[C@@H](CCC(=O)O)C(=O)O)cc1,-68.6%,?,31.6µM*!,0.0,5.8%,-9.2
O=C(O)C1C2C=CC(C2)C1C(=O)NC1CCS(=O)(=O)C1 (configuration not stated),29.8%,i,-7.0%,6.5,?,-101.7*
CN1CCN(CCOC2Cc3ccccc3Sc3ccc(Cl)cc32)CC1 (configuration not stated),-29.2%,i,-15.7%,-8.3,?,-62.7*
Cc1cccc(C(=O)N2CCN(Cc3ccc4c(c3)OCO4)CC2)c1,-29.0%,i,?,-12.0,-3.3%,-80.5*
CC(=O)c1cccc(NC(=O)COc2ccccc2C(=O)Nc2ccccc2)c1,-12.1%,.,.,.,-28.9%,.
Cc1cc(N2CCCC2)nc2ccc(NC(=S)NCCCN3CCC(C)CC3)cc12,17.8µM*,?,?,-22.7,?,-65.6*
COc1ccccc1-c1nc(C(=O)NCC2CCCO2)cc2c1[nH]c1ccccc12 (configuration not stated),-25.4%,?,4.4%,2.8,-2.6%,27.4
CCCCNCC(O)(c1ccc(Cl)cc1)c1ccc(Cl)cc1,-3.5%,?,?,-26.5,-9.0%,-87.2*
CC(=O)c1ccc(N2CCN(S(=O)(=O)c3ccc4c(c3)C(Cl)(Cl)C(=O)N4)CC2)cc1,-93.3%,i,-2.7%,.,22.4µM*,.
O=C(Nc1cccc(-c2csc(Nc3ccc(Cl)cc3)n2)c1)c1cccc(C(F)(F)F)c1,0.3%,?,?,17.9,?,57.6
CC(C)CCNC(=O)c1ccc(Cn2c(=O)c3cccn3c3cccnc32)cc1,-11.8%,.,.,7.2,-2.1%,.
COc1ccc(C2Nc3ccccc3C(=O)N2c2ccc(F)cc2)cc1COc1ccc(NC(C)=O)cc1 (configuration not stated),1.6%,.,.,.,17.6%,.
Cc1ccc(NC(=O)CSC(N)=O)cc1Cl,2.2%,i,-23.3%,2.5,1.8%,-13.4
CN(C)CC/C=C1/c2ccccc2Sc2c(O)cc(Cl)cc21,0.2%,?,-16.6%,-20.1,9.6%,?
CCc1ccccc1N1CC(c2nc3ccccc3n2CCOc2ccc(Cl)c(C)c2)CC1=O (configuration not stated),10µM*,?,?,-10.7,11.2µM*,.
O=C1C=C(N2CCCCC2)c2ccccc2C1=O,-103.1%,.,29.9µM*,5.0,2.82µM*,5.7
Oc1cccc(/C=N/NC(=S)Nc2cccnc2)c1O,9.9%,i,?,25.0,-0.6%,46.0
C=CC1=C(C(=O)O)N2C(=O)[C@@H](NC(=O)/C(=N/OCC(=O)O)c3csc(N)n3)[C@H]2SC1 (stereo in doubt),.,i,.,0.6,.,.
SMILES,HepG2 tox,ATXN viability,ATXN2 expr inh,D3 ag,TGFb SMAD3 inh,D3 antag
COc1ccc(C(CNC(=O)c2cccc(S(=O)(=O)N3CCCC(C)C3)c2)N(C)C)cc1 (configuration not stated),-20.2%,i,-11.5%,-27.0,-21.1%,-65.0*
COc1ccc(F)cc1C(=O)C1CCCN(Cc2cccn2-c2cccnc2)C1 (configuration not stated),-30.4%,i,.,-20.7,?,-95.5*
CC(C)(C)c1ccc(O)c(O)c1,-30.7%,70.8µM*!,39.8µM*!,0.4,-2.7%,6.5
COc1cc(-c2nc3ccc4ccccc4c3c3c2CCC3)cc(OC)c1O,-98.0%,?,?,20.4,11.2µM*,35.6
CCc1ccc(OCC(=O)NC(NC(=S)Nc2ccc(Cl)cc2)C(Cl)(Cl)Cl)cc1 (configuration not stated),8.91µM*,.,?,2.3,7.08µM*,-24.0
C[C@]12C=CC(=O)N[C@@H]1CC[C@H]1[C@H]3CC[C@@H](C(=O)Nc4cc(C(F)(F)F)ccc4C(F)(F)F)[C@@]3(C)CC[C@@H]12,.,.,-26.7%,.,.,.
Clc1ccccc1/C=C/c1nc(-c2ccccn2)no1,-23.9%,i,5.01µM*,9.6,28.5%,-9.5
COc1cc(CN2CCCC(CO)(Cc3ccccc3)C2)ccc1O (configuration not stated),1.0%,i,-3.3%,-10.6,16.9%,?
O=C(NCc1ccccc1)C(=O)NCC(c1ccco1)N1CCOCC1 (configuration not stated),-8.3%,?,4.3%,11.7,-1.2%,24.2
COc1ccccc1NC(=S)NC1CCCCCCCCCCC1,-37.4%,i,.,-8.0,?,-79.4*

# Compound activity as filed in PubChem.
